CYP2C9 activ = CYP2C9 (human) activation; P11712; activation factor at 5 µM; actives 1.4% (n = 96,000); recombinant CYP2C9, luciferin-H conversion, luminescence; stronger effect = higher value; factor 1 = untreated enzyme, 0 = blocked;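 active = activation factor of 2 or more for CYP2C9 at a 5 µM dose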
CYP2C19 inhib = human CYP2C19 inhibition; P33261; CYP2C19 Supersomes, luciferin-H EGE luminescence, 30 min; inhibition, % at 5 µM; actives 21% (n = 96,000); AID 778;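 active = CYP2C19 inhibition above a set limit at 5 µM in the primary screen, cut at about 50% in these data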
Target sequence (P33261 whole entry, looked up): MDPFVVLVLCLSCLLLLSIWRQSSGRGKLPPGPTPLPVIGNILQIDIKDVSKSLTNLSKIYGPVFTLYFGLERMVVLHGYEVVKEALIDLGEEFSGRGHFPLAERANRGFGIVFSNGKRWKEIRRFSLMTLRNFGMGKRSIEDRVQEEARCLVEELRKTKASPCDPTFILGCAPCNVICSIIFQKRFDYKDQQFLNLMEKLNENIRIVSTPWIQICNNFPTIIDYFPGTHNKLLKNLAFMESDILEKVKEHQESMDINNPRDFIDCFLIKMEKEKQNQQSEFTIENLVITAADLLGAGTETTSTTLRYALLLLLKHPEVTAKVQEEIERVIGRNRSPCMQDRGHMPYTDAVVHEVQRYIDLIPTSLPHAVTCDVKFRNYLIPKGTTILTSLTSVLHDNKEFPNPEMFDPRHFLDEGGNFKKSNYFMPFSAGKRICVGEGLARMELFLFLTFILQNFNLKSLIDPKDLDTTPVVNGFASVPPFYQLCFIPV
PostGolgi ctrl = yeast control strain growth, post-Golgi counter-screen; efflux-deficient yeast background strain, growth absorbance A615, 16 h; inhibition, % at 10 µM; actives 5% (n = 98,000); AID 738
CYP2C9 inhib = inhibitors of human CYP2C9; actives 20% (n = 96,000); CYP2C9 Supersomes, luciferin-H conversion, luminescence; P11712; inhibition, % at 5 µM;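 active = blocking of liver enzyme CYP2C9 beyond about 50% at 5 µM, limit read from the data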
CYP2C19 activ = cytochrome P450 2C19 (human) activation | P33261 | recombinant CYP2C19, luciferin-H EGE luminescence; stronger effect = higher value; 0 = fully inhibited enzyme, 1 = untreated enzyme | activation factor at 5 µM | 96,000 tested, under 10 active;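 active = activation factor of at least 2 at 5 µM in the primary screen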
PostGolgi yeast = growth inhibition of a yeast mutant, post-Golgi transport screen; actives 0.9% (n = 98,000); post-Golgi transport phenotypic cell assay; inhibition, % at 10 µM;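 also: yeast cells grown in 1536-well plates; yeast grown about 18 h at 30C before absorbance read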
Large screens that a line does not name were inactive. Only some compounds are listed: those with a hit (about 32% of all), similar ones and a draw of the others. Rule as the data show it, unless noted: active = inhibition above about 30%; inactive = the rest.

COc1ccc(CCN2C(=O)c3[nH]nc(-c4ccccc4O)c3C2c2ccccc2)cc1OC (stereo unspecified)	none
Cc1ccc(-n2nc3c(c2NC(=O)c2ccccc2Br)CS(=O)C3)cc1 (stereo unspecified)	none
Cc1cccc(-n2c(CNC(=O)c3ccc(S(=O)(=O)N4CCCC4)cc3)n[nH]c2=S)c1	CYP2C19 inhib 53
O=S(Cc1ccc(Br)cc1)Cc1nnc(SCc2ccc(Cl)cc2)n1-c1ccccc1 (stereo unspecified)	CYP2C9 inhib 52.2
CCOc1ccc(C2c3c(oc4ccccc4c3=O)C(=O)N2CCCN2CCOCC2)cc1 (stereo unspecified)	none
CCN1CCN(c2ncnc3c2sc2nc(N4CCOCC4)c4c(c23)CCC4)CC1	CYP2C19 inhib 73, CYP2C9 inhib 54 (no result: PostGolgi ctrl, PostGolgi yeast)
CCc1ccc(/C=N/NC(=O)c2cc(-c3ccccc3OC)nc3ccccc23)s1	CYP2C19 inhib 66, PostGolgi ctrl 75, CYP2C9 inhib 94
Cc1cc(NCCC(C)C)n2nc(C)c(-c3ccccc3)c2n1	PostGolgi ctrl 53
C=C(C)Cn1c(Sc2nc3ccccc3[nH]2)nc2c1c(=O)[nH]c(=O)n2C	CYP2C19 inhib 88
Cc1nnc(SCC(=O)NCc2ccc3c(c2)OCO3)[nH]c1=O	CYP2C9 inhib 68
CCOC(=O)c1cnc2nc(COc3ccccc3)[nH]n2c1=O	none
CCOC(=O)N1CCC(N2CC34C=CC(O3)C(C(=O)Nc3ccc(C(C)C)cc3)C4C2=O)CC1 (stereo unspecified)	CYP2C9 inhib 76 (no result: PostGolgi ctrl)
COC(=O)c1cc(OC)c(OC)cc1NC(=S)N1CCCC(CO)C1 (stereo unspecified)	none
Cc1ccc(NC(=S)c2nc3ccccc3[nH]2)cc1	CYP2C19 inhib 89, PostGolgi ctrl 51
Cc1sc(NC(=O)CSc2nnc(COc3ccc(Cl)cc3)n2C)c(C#N)c1C	none
CCc1nc2ccccc2n1CC(=O)N(C(C)CC)C1CCS(=O)(=O)C1 (stereo unspecified)	none
CSc1nc(=O)n(-c2ccccc2)c(C)c1C(C)=O	none
O=C(O)C1CC=CCC1C(=O)N1CCCC1 (stereo unspecified)	none
CC(C)(C)C1=Nn2c(nnc2-c2ccccn2)SC1	none
COc1ccc(S(=O)(=O)Cc2ccc(C(=O)NCc3ccc(F)cc3)o2)cc1	CYP2C9 inhib 63.6
CCOC(=O)C1CCN(S(=O)(=O)c2cnc[nH]2)CC1	CYP2C19 inhib 58, CYP2C9 inhib 98
O=C(Nc1ccc(F)cc1)C(c1ccccc1)N1CCN(C(=O)c2ccco2)CC1 (stereo unspecified)	CYP2C9 inhib 71
O=C(CN1C2=NCCN2c2ccccc21)c1ccc(Br)cc1	none
O=C(O)C1C2C=CC(O2)C1C(=O)NCCC1=CCCCC1 (stereo unspecified)	none (no result: CYP2C9 activ, CYP2C19 inhib, CYP2C9 inhib, CYP2C19 activ)
Cc1ccccc1CNC(=O)c1ccccc1	CYP2C19 inhib 57.4
O=C1CC(c2ccco2)Sc2nc3ccccc3n21 (stereo unspecified)	none
CC(C)CN(CC(C)C)C(=O)CS(=O)(=O)Cc1ccccc1	CYP2C19 inhib 62
COC(=O)c1ccc(C)c(NC(=O)CCSc2ccc(Cl)cc2)c1	none
O=C(NCc1ccco1)c1ccccc1-c1nc(-c2ccccc2)no1	CYP2C9 inhib 54
CCC(CC)c1nnc(NC(=O)c2c(C)nn(Cc3ccccc3Cl)c2C)s1	CYP2C9 inhib 52
COc1cccc(C2C(C#N)=C(N)Oc3cc(C)[nH]c(=O)c32)c1OC (stereo unspecified)	none
Cc1ccc(C)c(N2CCN(C(=O)c3ccc(NS(=O)(=O)c4c(C)noc4C)cc3)CC2)c1	CYP2C9 inhib 97
COCCn1c(N2CCN(c3ccc(OC)cc3)CC2)nc2c1c(=O)[nH]c(=O)n2C	CYP2C19 inhib 60.6
O=C(Nn1c(-c2ccccc2)nc2ccccc2c1=O)C1CCC1	none
COc1ccc(CCNC(=O)CCC2COc3ccccc3O2)cc1OC (stereo unspecified)	CYP2C9 inhib 68
CN1c2ccccc2C(O)=C(C(=S)Nc2ccc(Cl)cc2)S1(=O)=O	CYP2C9 inhib 97.3
O=C(NCC(=O)N(Cc1ccc(F)cc1)C(C(=O)NC1CCCC1)c1ccco1)c1ccco1 (stereo unspecified)	none
Cc1ccc(CNC(=O)c2cc3c(=O)n4ccccc4nc3n(Cc3ccco3)c2=N)cc1	CYP2C9 inhib 56 (no result: PostGolgi ctrl, PostGolgi yeast)
COc1cccc(Cn2c(-c3cccs3)noc2=O)c1	CYP2C19 inhib 82
CC(C)(C)NC(=O)c1cnn(-c2ccccc2)c1NC(=O)c1ccccc1	none
CCOC(=O)Cc1cc(=O)[nH]c(/N=C(\N)Nc2ccc(C)cc2C)n1	none
CCOC(=O)CN1C(=O)Nc2ccc(Br)cc2C1c1ccccc1 (stereo unspecified)	none
